Reference: the supplement of paper PMC6555819

Legend:
Experiment in all cases: PBM binding z-score (relative to random genomic background probes); higher = stronger binding; sequences stand for … in GC…GCGATTGACAGCGTAGAATGAAGG
[1] = system: FXR:RXRa (NR concentration 270 nM, RXRa partner concentration 90 nM)
Summary of the method: (§1)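 Custom Agilent 4×180K protein-binding microarrays carried double-stranded probes, each with a 34-nt variable region. These regions held direct-repeat seeds, single-nucleotide variants, half-site ablations and random human genomic background sequences. Ligand-free nuclear receptor dimers were incubated on the arrays for 1 h, antibodies against each partner (one per run) detected binding, and scanned fluorescence was regression-normalized. Binding z-scores take the random background probes as reference.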

[2] = system: LXRa:RXRa (NR concentration 270 nM, RXRa partner concentration 90 nM)
Summary of the method: as §1

[3] = system: LXRa homodimer (NR concentration 270 nM)
Summary of the method: as §1

[4] = system: LXRb:RXRa (NR concentration 270 nM, RXRa partner concentration 90 nM)
Summary of the method: as §1

[5] = system: LXRb homodimer (NR concentration 270 nM)
Summary of the method: as §1

[6] = system: PPARa:RXRa (NR concentration 270 nM, RXRa partner concentration 90 nM)
Summary of the method: as §1

[7] = system: PPARg:RXRa (NR concentration 180 nM, RXRa partner concentration 90 nM)
Summary of the method: as §1

[8] = system: PPARg:RXRa 270nM:90nM, anti-RXR (NR concentration 270 nM, RXRa partner concentration 90 nM)
Summary of the method: as §1

[9] = system: PPARg:RXRa 30nM:10nM, anti-RXR (NR concentration 30 nM, RXRa partner concentration 10 nM)
Summary of the method: as §1

[10] = system: PPARg:RXRa 90nM:30nM, anti-RXR (NR concentration 90 nM, RXRa partner concentration 30 nM)
Summary of the method: as §1

[11] = system: PPARg:RXRa DBDmut IVT, anti-RXR (DBD mutation: RXRa K156A/R161A, NR concentration 270 nM, RXRa partner concentration 90 nM)
Summary of the method: as §1

[12] = system: PPARg:RXRa IVT, anti-PPARg (NR concentration 270 nM, RXRa partner concentration 90 nM)
Summary of the method: as §1

[13] = system: PPARg DBDmut:RXRa IVT, anti-PPARg (DBD mutation: PPARg1 K132A/R137A, NR concentration 270 nM, RXRa partner concentration 90 nM)
Summary of the method: as §1

[14] = system: PPARg DBDmut IVT, anti-PPARg (DBD mutation: PPARg1 K132A/R137A, NR concentration 270 nM)
Summary of the method: as §1

[15] = system: PPARg homodimer (NR concentration 180 nM)
Summary of the method: as §1

[16] = system: PXR:RXRa (NR concentration 270 nM, RXRa partner concentration 90 nM)
Summary of the method: as §1

[17] = system: PXR homodimer (NR concentration 270 nM)
Summary of the method: as §1

[18] = system: RARa:RXR (NR concentration 270 nM, RXRa partner concentration 90 nM)
Summary of the method: as §1

[19] = system: RARa homodimer (NR concentration 270 nM)
Summary of the method: as §1

[20] = system: RARb:RXRa (NR concentration 270 nM, RXRa partner concentration 90 nM)
Summary of the method: as §1

Sequence	PBM binding z-score [1]	PBM binding z-score [2]	PBM binding z-score [3]	PBM binding z-score [4]	PBM binding z-score [5]	PBM binding z-score [6]	PBM binding z-score [7]	PBM binding z-score [8]	PBM binding z-score [9]	PBM binding z-score [10]	PBM binding z-score [11]	PBM binding z-score [12]	PBM binding z-score [13]	PBM binding z-score [14]	PBM binding z-score [15]	PBM binding z-score [16]	PBM binding z-score [17]	PBM binding z-score [18]	PBM binding z-score [19]	PBM binding z-score [20]
CGAACTAGGTCATCCAGGACAATGAATACATTGA	4.61	2.74	0.73	2.14	0.294	4.83	7.88	6.22	4.07	6.1	7.89	8.42	3.32	1.7	1.95	2.1	2.1	2.31	0.706	3.87
CCTTACGGGTCACTCCAGGTTACAGCATCGGAGT	4.9	7.35	2.06	4.72	0.0209	4.42	3.74	3.8	1.1	2.64	2.73	4.01	0.164	-0.572	1.91	4.66	0.311	3.94	0.566	3.86
GATACAGGGTCAACGCCAGAGTACGCGTATTGAT	7	4.57	-0.128	3.91	0.0606	5.69	6.17	5.78	2.67	4.5	3.53	4.25	0.296	0.699	2.98	4.11	0.215	5.05	0.72	4.7
GGGACGAGGGCAAGTTGATAGCAGAGTTTGATGG	1.19	0.762	0.0189	1.18	0.857	1.42	1.09	1.2	0.448	0.913	2.39	2.34	-0.115	0.569	1.21	1.15	0.763	0.688	-0.141	2.91
CCAGACAGGTGAGAAGGTGACTCAGCCTCGATTA	0.0148	-0.0121	-0.103	0.201	-0.178	0.868	0.495	0.694	-0.409	0.222	1.19	0.996	0.0696	-0.454	0.821	-0.175	0.603	0.235	0.708	1.02
TTACCAAGGTGAGCCGAGGTCGTTGATCCAACTC	2.53	1.33	-0.48	1.11	-1.11	2.19	0.623	1.32	-0.155	0.541	1.46	2.45	0.0524	0.067	-0.0527	4.95	0.39	1.95	-0.75	1.99
ATAGAAAGGTCGAGGTGAGTATAGAGAAAGGGAA	4.25	3.22	0.369	2.75	0.952	4.36	3.26	3.43	1.67	2.2	0.449	1.99	1.74	0.872	2.34	2.55	0.613	3.6	1.71	4
GCTGCTAGGTTAGGTTGGTCAGCTAACGGGTACG	-0.39	-0.356	-0.358	-0.526	-0.743	-0.376	-0.306	-0.464	-0.769	-0.625	1	0.292	-1.46	-0.928	-0.465	-0.364	-0.359	-0.327	-0.345	0.767
GATACAGGGTCAAGACCAGAGTACGCGTATTGAT	6.27	3.79	0.0908	3.63	0.0748	5.37	5.25	4.91	1.75	3.56	1.96	3.52	1.38	0.619	1.49	3.34	0.195	3.93	0.851	4.28
GCTGCTAGGTCAACTGATGGTCAGCTGAAGCTCG	4.05	3.09	0.169	1.83	-0.22	3.62	2.6	2.86	0.554	2.21	4.69	3.93	-0.679	-0.202	1.06	1.45	-0.515	2.72	-0.515	4.31
ATACCAAGGTGATCTTGAGGTCGTTGATACTAAC	2.36	2.49	1.86	1.92	0.411	1.91	0.527	0.843	-0.161	0.624	0.853	1.45	0.8	0.628	1.02	3.3	2.03	2.54	0.867	1.71
AGTCAAAGTTCATCTAGGTAACTTAAGATATGCT	6.76	6.19	5.17	3.8	1.81	4.6	6.6	6.26	2.93	5.64	1.01	3.43	1.87	1.38	4.01	5.28	7.67	3.91	1.85	4.6
CCTACAGGGCCACGAAAGGTCATTGATTCAGTGA	4.09	5.83	4.74	4.54	0.292	4.51	1.86	3.15	0.825	2.22	0.816	1.87	-0.216	-0.41	2.63	5.61	1.86	5.07	1.07	4.32
ATCTCTAGGTAAGGCTCAGTTCAGTGAAGAACGC	0.198	0.107	0.412	0.0703	0.35	0.125	0.0741	0.513	0.188	0.48	1.94	1.3	0.628	1.33	0.996	0.855	1.22	0.496	0.033	0.228
CCGACTGGGGCAAGGTTACCCTAACGCACAGCCA	0.301	0.334	-0.217	0.52	-1.15	1.88	2.75	3.18	0.752	2.75	2.55	3.74	-0.273	-0.891	0.107	0.232	-0.208	0.791	-0.576	1.58
